The campaign covered roughly 350,000 compounds. About 5,500 (1.6%) were called active.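 How the source made its calls: active means significant combined selectivity score with lowered wild-type GFP, culture density cut under 30%, mutant RFP and density less affected; inactive means any of these conditions unmet.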 What follows is part of a selection rich in actives, with near analogues and random picks from the rest.

This assay is described as follows: reduced GFP signal of wild-type E. coli, primary screen, bacterial rRNA inhibitor project, GFP/RFP fluorescence, OD600, single point (AID 720706). Conditions: E. coli WT GFP vs humanized-ribosome RFP mutants, 24 h; GFP signal change (wild-type ribosome): stronger effect = lower value, DMSO median 0, no signal -100; OD600 change: measured here: OD600 growth, DMSO median 0, no signal -100; RFP signal change: measured here: RFP humanized mutant strains, DMSO median 0, no signal -100, concentration not given here.
`Brc1ccccc1CN1CCC(Cc2ccccc2)CC1`: the GFP signal change (wild-type ribosome) is -24.7% (active), the OD600 change is -12% and the RFP signal change was -3.42%.

With `COc1ccc2c3c([nH]c2c1)[C@H](CO)N(Cc1cccc(F)c1)CC31CCN(CC2CC2)CC1`, the GFP signal change (wild-type ribosome) is 4.42% (inactive), the OD600 change is 4.76% and the RFP signal change was -1.35%.

For the compound `O=C(NCC[C@@H]1CC[C@@H](NC(=O)C2CCCC2)[C@H](CO)O1)c1cnccn1`, the GFP signal change (wild-type ribosome) is 3.79% (inactive), the OD600 change is 7.83% and the RFP signal change is -1.44%.

With `CCCNC(=O)C[C@@H]1C[C@H]2c3cc(NC(=O)Nc4ccccc4F)ccc3O[C@H]2[C@H](CO)O1`, the GFP signal change (wild-type ribosome) is -3.87% (inactive), the OD600 change amounted to -12.4% and the RFP signal change was 1.51%.

`COc1ccccc1-c1cnc2c(c1)C(=O)N([C@@H](C)CO)C[C@@H](C)[C@@H](CN(C)C(=O)c1cccnc1)O2`: the GFP signal change (wild-type ribosome) is 4.96% (inactive), the OD600 change turned out to be -0.255% and the RFP signal change was -1.54%.

Turning to `O=C(Nc1ccccc1)N1C[C@H]2[C@@H](c3ccccc31)[C@H](CO)N2Cc1ccc(F)cc1`, the GFP signal change (wild-type ribosome) is -4.61% (inactive), the OD600 change turned out to be -3.58% and the RFP signal change was 0.773%.

For the compound `CN(c1cccc(NC(=O)c2ccc(CN3CCc4ccccc4C3)cc2)c1)S(C)(=O)=O`, the GFP signal change (wild-type ribosome) is -21.5% (active), the OD600 change was -11.3% and the RFP signal change was -3.92%.

Regarding `C[C@@H]1CN([C@@H](C)CO)C(=O)c2cc(-c3ccc(F)cc3)cnc2O[C@H]1CN(C)C(=O)c1ccncc1`, the GFP signal change (wild-type ribosome) was 5.96% (inactive), the OD600 change came out at 18.3% and the RFP signal change amounted to -6.6%.

On to `CCS(=O)(=O)N1Cc2cc(C(=O)N(C)C)nc(-c3cccc(-c4ccc(C#N)cc4)c3)c2[C@H]1CCO`, for which the GFP signal change (wild-type ribosome) was 1.6% (inactive), the OD600 change was -8.16% and the RFP signal change was 0.491%.

Turning to `Cc1ccc(CNC(=O)CC2Sc3ccccc3NC2=O)cc1` (stereo unspecified), the GFP signal change (wild-type ribosome) was 11.2% (inactive), the OD600 change was 14.1% and the RFP signal change was determined as 3.46%.

Turning to `CC1(C(=O)NCc2ccco2)Cc2c(-c3ccc4c(c3)OCO4)ccnc2O1` (stereo unspecified), the GFP signal change (wild-type ribosome) was 10.2% (inactive), the OD600 change was 0.265% and the RFP signal change came out at -2.19%.

Turning to `O=C1NCCOCc2cn(nn2)CC[C@@H]1Cc1ccccc1`, the GFP signal change (wild-type ribosome) is 4.08% (inactive), the OD600 change amounted to 6.55% and the RFP signal change is -0.105%.

`CN1CCN(C(=O)c2ccc(-c3ccc(Br)cc3)o2)CC1`: the GFP signal change (wild-type ribosome) was -5.31% (inactive), the OD600 change was -1.78% and the RFP signal change is 2.79%.

Regarding `O=[N+]([O-])c1cc(Br)c(O)c(/C=N/Nc2nc3ccccc3s2)c1`, the GFP signal change (wild-type ribosome) is -26.6% (active), the OD600 change is -18.1% and the RFP signal change is 3.75%.

With `S=C(NCCc1ccccc1)NCC1CCCO1` (stereo unspecified), the GFP signal change (wild-type ribosome) was 8.89% (inactive), the OD600 change was 4.83% and the RFP signal change is -3.48%.

Regarding `O=C(C(=O)N1CCC(CNS(=O)(=O)Cc2ccccc2)CC1)c1cc2ccccc2o1`, the GFP signal change (wild-type ribosome) is -14% (active), the OD600 change was -14.9% and the RFP signal change is 2.73%.

As to `CO[C@H]1CN(C)C(=O)c2cc(NC(=O)c3cnccn3)ccc2OC[C@@H](C)N(CC2CC2)C[C@@H]1C`, the GFP signal change (wild-type ribosome) was 1.98% (inactive), the OD600 change is -3.03% and the RFP signal change is -2.31%.

For `COc1ccccc1NC(=O)N1C[C@@H]2[C@H](c3ccccc31)[C@H](CO)N2CC1CCOCC1`, the GFP signal change (wild-type ribosome) was 0.276% (inactive), the OD600 change was determined as -6.98% and the RFP signal change was 0.913%.

Consider `CO[C@@H]1CN(C)C(=O)c2ccc(NS(C)(=O)=O)cc2OC[C@@H](C)N(C(=O)C2CCOCC2)C[C@@H]1C`, for which the GFP signal change (wild-type ribosome) was 2.81% (inactive), the OD600 change worked out at -0.862% and the RFP signal change is -0.242%.

For the compound `Cc1ncoc1C(=O)NCCC(c1ccccc1)c1ccccc1`, the GFP signal change (wild-type ribosome) was -22.1% (active), the OD600 change was -9.13% and the RFP signal change is 0.235%.

As for `Cc1noc(C)c1NC(=O)Nc1ccc2c(c1)C(=O)N([C@@H](C)CO)C[C@H](C)[C@H](CN(C)CC1CCCCC1)O2`, the GFP signal change (wild-type ribosome) is 2.74% (inactive), the OD600 change was 1.93% and the RFP signal change worked out at -1.48%.

For the compound `Cn1c(CCN2CCN(c3ccccn3)CC2)nc2cc(NS(=O)(=O)c3ccc(F)cc3)ccc21`, the GFP signal change (wild-type ribosome) was -28.9% (active), the OD600 change is -17% and the RFP signal change is 3.47%.

For the compound `Cc1ccc(NC(=O)COC(=O)C2C3CC4OC(=O)C2C4C3)cc1Cl` (stereo unspecified), the GFP signal change (wild-type ribosome) is -1.3% (inactive), the OD600 change worked out at -3.04% and the RFP signal change is -5.78%.

With `O=C(NNC(=O)c1ccc2ccccc2c1)c1ccc(Cl)cc1`, the GFP signal change (wild-type ribosome) was 2.13% (inactive), the OD600 change is 11.3% and the RFP signal change worked out at -2.59%.

In the case of `Cn1c(CNC(=O)c2ccco2)nnc1SCC(=O)N1CCN(c2ccccc2)CC1`, the GFP signal change (wild-type ribosome) was 4.73% (inactive), the OD600 change was 14.2% and the RFP signal change was -0.921%.

Take `CSCC[C@H](NC(=O)N1CCn2c1nc1ccccc12)C(=O)NC1CCCCC1`: the GFP signal change (wild-type ribosome) is -28.5% (active), the OD600 change was -22.6% and the RFP signal change was -0.555%.

`O=C1Oc2ccccc2C(=O)/C1=C/c1ccccc1O`: the GFP signal change (wild-type ribosome) was -24% (active), the OD600 change is -16.1% and the RFP signal change stood at -3.67%.

Take `O=c1[nH]c(CSc2ccccc2)nc2c1oc1ccccc12`: the GFP signal change (wild-type ribosome) was 4.21% (inactive), the OD600 change is 3% and the RFP signal change came out at -8.61%.

For `CC1(C(=O)O)CCC(C(=O)Nc2ccc(Cl)c(Cl)c2)C1(C)C` (stereo unspecified), the GFP signal change (wild-type ribosome) was -23.4% (active), the OD600 change is -16.1% and the RFP signal change is -7.62%.

Regarding `O=C(NCCS(=O)(=O)N1CCN(c2ccccc2)CC1)c1cc(=O)c2ccccc2o1`, the GFP signal change (wild-type ribosome) is 1.78% (inactive), the OD600 change is 2.38% and the RFP signal change was -0.491%.

For `O=C(NN=Cc1ccccc1O)NN=Cc1ccccc1O`, the GFP signal change (wild-type ribosome) is -15.2% (inactive), the OD600 change stood at -34.3% and the RFP signal change was -9.61%.

Turning to `C[C@H]1CN([C@@H](C)CO)S(=O)(=O)c2ccc(-c3cncnc3)cc2O[C@H]1CN(C)Cc1ccncc1`, the GFP signal change (wild-type ribosome) is 0.29% (inactive), the OD600 change was 1.07% and the RFP signal change was 0.44%.

With `CC(C)C#Cc1ccc([C@H]2[C@@H](CO)N3CCCCN(C(=O)Nc4ccccc4)C[C@H]23)cc1`, the GFP signal change (wild-type ribosome) was -26% (inactive), the OD600 change was determined as -29.6% and the RFP signal change was 1.8%.

With `CNC(=O)C[C@H]1CC[C@H]2[C@H](COc3ccc(NC(=O)Nc4ccc(F)cc4)cc3C(=O)N2C)O1`, the GFP signal change (wild-type ribosome) is 1.92% (inactive), the OD600 change is 1.94% and the RFP signal change was -3.24%.

`CCS(=O)(=O)Nc1ccc2c(c1)C(=O)N(C)[C@@H]1CC[C@H](CC(=O)N3CCCCC3)O[C@@H]1CO2`: the GFP signal change (wild-type ribosome) is -0.591% (inactive), the OD600 change stood at -4.1% and the RFP signal change is -3.67%.

`C/C=C/c1cnc2c(c1)C(=O)N([C@H](C)CO)C[C@H](C)[C@@H](CN(C)CC1CCOCC1)O2`: the GFP signal change (wild-type ribosome) is 7.65% (inactive), the OD600 change was 16.9% and the RFP signal change is -1.32%.

Consider `CCC(=O)N1CC(=O)N2[C@H](CO)[C@@H](c3ccc(-c4ccc(C(=O)N(C)C)cc4)cc3)[C@@H]2C1`, for which the GFP signal change (wild-type ribosome) was -0.311% (inactive), the OD600 change stood at -1.8% and the RFP signal change turned out to be 0.455%.

On to `O=C1/C(=C/c2ccc(F)cc2)SC(=S)N1CCCC(=O)N1CCCCC1CCO` (stereo unspecified), for which the GFP signal change (wild-type ribosome) is -19.1% (inactive), the OD600 change is -28.5% and the RFP signal change is -4.34%.

On to `COc1ccc(S(=O)(=O)NC(C)C(=O)NCc2ccncc2)cc1Cl` (stereo unspecified), for which the GFP signal change (wild-type ribosome) was 2.54% (inactive), the OD600 change was 0.925% and the RFP signal change was -2.25%.

`COc1ccc2c3c(n(C)c2c1)[C@@H](CO)N(C)CC31CN(S(=O)(=O)c2cccs2)C1`: the GFP signal change (wild-type ribosome) was 0.733% (inactive), the OD600 change stood at -9.82% and the RFP signal change stood at -0.435%.

For `O=C(Nc1cccc(F)c1)N1CC(=O)N2[C@H](CO)[C@H](c3ccc(C#CC4CC4)cc3)[C@@H]2C1`, the GFP signal change (wild-type ribosome) is 4.76% (inactive), the OD600 change came to 3% and the RFP signal change was determined as 11.4%.

`CCn1ccnc1CN(C)C(=O)c1cc(COc2ccc(Cl)cc2OC)on1`: the GFP signal change (wild-type ribosome) was 2.1% (inactive), the OD600 change is 0.213% and the RFP signal change amounted to -1.68%.

The values are drawn from PubChem BioAssay AID720706 (Broad Institute, 2013).
